Data as given in PMC7826789 (International Journal of Molecular Sciences, 2021).

Columns and labels:
Settings in all cases: Compound Concentration (nM):1000
CSF1R = test system: CSF1R
CSK = test system: CSK
CSNK1A1L = test system: CSNK1A1L
CSNK1A1 = test system: CSNK1A1
CSNK1D = test system: CSNK1D
CSNK1E = test system: CSNK1E
CSNK1G1 = test system: CSNK1G1
CSNK1G2 = test system: CSNK1G2
CSNK1G3 = test system: CSNK1G3
CSNK2A1 = test system: CSNK2A1
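Also: KINOMEscan scanMAX binding as percent activity remaining versus control; lower means stronger binding.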

Row | Structure (SMILES) | Percent Control (CSF1R) [%] | Percent Control (CSK) [%] | Percent Control (CSNK1A1L) [%] | Percent Control (CSNK1A1) [%] | Percent Control (CSNK1D) [%] | Percent Control (CSNK1E) [%] | Percent Control (CSNK1G1) [%] | Percent Control (CSNK1G2) [%] | Percent Control (CSNK1G3) [%] | Percent Control (CSNK2A1) [%]
1 | CC1=C(C(=O)Nc2ccc3[nH]ncc3c2)C(c2ccc3ccccc3c2)CC(=O)N1 (stereo not drawn) [GSK270822A] | 82 | 95 | 64 | 91 | 100 | 100 | 92 | 89 | 100 | 80
2 | Cc1cc(O)cc(C)c1/C=C/c1cncc(C(N)=O)c1 [GW435821X] | 34 | 80 | 100 | 100 | 100 | 86 | 100 | 100 | 100 | 90
3 | COc1cc(C)c(N(C)C(=O)CN(C)C)cc1Nc1nc(Nc2cccc(F)c2C(N)=O)c2cc[nH]c2n1 [GSK2219385] | 100 | 95 | 67 | 47 | 23 | 23 | 54 | 11 | 28 | 78
4 | NS(=O)(=O)c1ccc(N/N=C2\C(=O)Nc3ccc(Cl)cc32)cc1 [GW280670X] | 100 | 100 | 100 | 100 | 100 | 93 | 100 | 100 | 100 | 81
5 | COc1cccc(-c2c[nH]c3c(N/N=C/c4ccncc4)ncnc23)c1 [GW814408X] | 46 | 66 | 100 | 88 | 92 | 83 | 100 | 90 | 100 | 14
6 | C[C@@H](Oc1cc(-n2cnc3ccc(OC4CCN(C)CC4)cc32)sc1C(N)=O)c1ccccc1Cl [GSK579289A] | 65 | 76 | 89 | 77 | 80 | 100 | 83 | 80 | 100 | 55
7 | NS(=O)(=O)c1ccc(Nc2ncc(-c3ccccc3)o2)cc1 [GW572399X] | 100 | 100 | 100 | 100 | 100 | 83 | 100 | 100 | 100 | 76
8 | CCS(=O)(=O)c1ccc(OC)c(Nc2ncc(-c3cccc(OC)c3)o2)c1 [GW580509X] | 72 | 90 | 100 | 100 | 100 | 85 | 99 | 100 | 97 | 21
9 | COc1cc(/C=N/Nc2ncnc3[nH]ncc23)ccc1O [GW578748X] | 93 | 67 | 94 | 61 | 57 | 60 | 67 | 42 | 79 | 8.7
10 | O=C1Nc2ccc(C(=O)c3ccco3)cc2C1=Cc1cc(Cl)c(O)c(Cl)c1 [GW406108X] | 93 | 79 | 100 | 93 | 100 | 100 | 82 | 96 | 100 | 9.7
11 | CC(C)COC(=O)c1ccc2c(c1)/C(=C/Nc1ccc(S(N)(=O)=O)cc1)C(=O)N2 [GW416981X] | 100 | 100 | 50 | 99 | 100 | 100 | 96 | 94 | 100 | 9
12 | CCn1c(-c2nonc2N)nc2c(C#CC(C)(C)O)nc(OCCNC)cc21.Cl [GSK949675] | 100 | 100 | 100 | 94 | 100 | 100 | 100 | 92 | 100 | 100
13 | O=C(Nc1n[nH]c2nc(-c3ccc(O)cc3)c(Br)cc12)C1CC1 [SB-725317] | 100 | 100 | 100 | 100 | 100 | 85 | 100 | 100 | 100 | 87
14 | NS(=O)(=O)c1ccc(N/N=C2\C(=O)Nc3ccc(C(=O)NCCc4c[nH]cn4)cc32)cc1 [GW300660X] | 100 | 100 | 100 | 89 | 100 | 100 | 100 | 100 | 100 | 27
15 | Cl.c1ccc(Cc2nc3ccc(Nc4ncnc5ccccc45)cc3[nH]2)cc1 [GR269666A] | 100 | 22 | 100 | 100 | 100 | 93 | 100 | 100 | 100 | 82
16 | COc1ccc2[nH]c3c4[nH]c5ccc(OC)cc5c4c4c(c3c2c1)C(=O)NC4=O [GW296115X] | 58 | 95 | 91 | 62 | 94 | 52 | 74 | 86 | 100 | 61
17 | Nc1ncnc2occ(-c3ccc(NC(=O)Nc4cc(C(F)(F)F)ccc4F)cc3)c12 [GW770249X] | 0.2 | 74 | 92 | 100 | 82 | 76 | 98 | 92 | 99 | 100
18 | COc1ccc2c(-c3ccnc(Nc4cccc(OC(F)(F)F)c4)n3)cnn2n1 [GW810372X] | 100 | 100 | 100 | 92 | 100 | 100 | 98 | 100 | 100 | 67
19 | CN1CCN(C(=O)c2ccc(NC(=O)Nc3ccc(N(C)c4ccnc(Nc5ccc(CS(C)(=O)=O)cc5)n4)cc3)cc2)CC1.Cl [GW830263A] | 0 | 62 | 100 | 85 | 99 | 75 | 100 | 100 | 100 | 83
20 | COc1ccc2cc(-c3c(-c4ccncc4)nc(-c4ccc(S(C)(=O)=O)cc4C)n3C)ccc2c1 [SB-633825] | 93 | 98 | 55 | 85 | 86 | 69 | 90 | 81 | 100 | 82

Row | Structure (SMILES) | Percent Control (CSF1R) [%] | Percent Control (CSK) [%] | Percent Control (CSNK1A1L) [%] | Percent Control (CSNK1A1) [%] | Percent Control (CSNK1D) [%] | Percent Control (CSNK1E) [%] | Percent Control (CSNK1G1) [%] | Percent Control (CSNK1G2) [%] | Percent Control (CSNK1G3) [%] | Percent Control (CSNK2A1) [%]
21 | COc1cc2ncn(-c3cc(O[C@H](C)c4ccccc4Cl)c(C(N)=O)s3)c2cc1OC [GSK237701A] | 63 | 88 | 60 | 88 | 100 | 100 | 85 | 89 | 100 | 83
22 | CCS(=O)(=O)c1ccc(OC)c(Nc2ncc(-c3cccc(F)c3)o2)c1 [GW621970X] | 48 | 98 | 100 | 100 | 100 | 100 | 100 | 100 | 100 | 6.2
23 | Cl.O=S1CCN(Cc2ccc(-c3ccc4ncnc(Nc5ccc(OCc6ccccc6)c(F)c5)c4c3)o2)CC1 [GW576924A] | 100 | 100 | 100 | 100 | 100 | 100 | 100 | 100 | 100 | 84
24 | COc1cccc(-n2ncc3c(N/N=C/c4ccncc4)ncnc32)c1 [GW784752X] | 100 | 78 | 91 | 94 | 92 | 100 | 100 | 100 | 100 | 20
25 | Cl.O=C(Nc1ccc(Oc2ccc3[nH]c(NC(=O)c4ccccc4)nc3c2)cc1)Nc1cc(C(F)(F)F)ccc1F [GW709042A] | 6.1 | 96 | 97 | 100 | 87 | 83 | 100 | 100 | 100 | 92
26 | CN(C)c1cc2c(Nc3ccc4c(cnn4Cc4ccccc4)c3)ncnc2cn1 [GW282974X] | 100 | 23 | 84 | 82 | 97 | 85 | 80 | 100 | 100 | 82
27 | COc1cc2ncnc(Nc3ccc4c(cnn4Cc4ccccc4)c3)c2cc1OC.Cl [GW282449A] | 100 | 5.1 | 100 | 100 | 100 | 97 | 100 | 100 | 100 | 82
28 | COc1cc(C=NNc2ncnc3c2cnn3-c2ccccc2)ccc1O [GW513184X] | 100 | 100 | 100 | 77 | 86 | 51 | 100 | 57 | 93 | 28
29 | Cl.O=C(Nc1ccc(Oc2ccc3[nH]c(NC(=O)c4ccco4)nc3c2)cc1)Nc1cc(C(F)(F)F)ccc1F [GW683134A] | 1.5 | 85 | 90 | 100 | 98 | 93 | 100 | 100 | 100 | 88
30 | CC1=C(C(=O)Nc2ccc3[nH]ncc3c2)C(c2ccc(Cl)c(Cl)c2)CC(=O)N1 (stereo not drawn) [GSK299115A] | 97 | 91 | 66 | 84 | 100 | 100 | 100 | 88 | 96 | 91
31 | CN(C)CCNC(=O)Nc1ccc(N(C)c2ccnc(Nc3ccc(CS(C)(=O)=O)cc3)n2)cc1.Cl [GW830900A] | 0.6 | 98 | 85 | 79 | 93 | 88 | 90 | 96 | 95 | 78
32 | NS(=O)(=O)c1ccc(N/N=C2\C(=O)Nc3ccc(C(=O)NCc4ccncc4)cc32)cc1 [GW300657X] | 99 | 87 | 60 | 83 | 92 | 98 | 87 | 100 | 67 | 53
33 | COC(=O)Nc1nc2ccc(Oc3ccc(NC(=O)Nc4cc(C(F)(F)F)ccc4F)cc3)cc2s1.Cl [GW693917A] | 2.3 | 70 | 92 | 83 | 100 | 98 | 96 | 100 | 94 | 91
34 | COc1ccccc1-c1cc(/C=C2\C(=O)Nc3ncc(Br)cc32)cc(Br)c1O [GW442130X] | 100 | 100 | 100 | 100 | 94 | 79 | 100 | 94 | 100 | 66
35 | COc1cc(N2CCN(C(C)C)CC2)ccc1Nc1nc(Nc2ccc(F)cc2C(=O)NC[C@@H](O)CO)c2cc[nH]c2n1 [GSK1392956A] | 100 | 86 | 68 | 35 | 31 | 46 | 52 | 32 | 29 | 51
36 | NS(=O)(=O)c1ccc(N/N=C2\C(=O)Nc3ccc(-c4cnco4)cc32)cc1 [GW276655] | 100 | 92 | 78 | 76 | 60 | 96 | 100 | 72 | 91 | 50
37 | C/C(Nc1ccc(S(N)(=O)=O)cc1)=C1/C(=O)Nc2ccccc21 [GW335962X] | 100 | 86 | 97 | 67 | 87 | 100 | 88 | 85 | 99 | 57
38 | Cl.O=C(O[C@H]1CN[C@H](C#Cc2cc3ncnc(Nc4ccc5c(cnn5Cc5ccccc5)c4)c3s2)C1)N1CCOCC1 [GSK200398A] | 100 | 67 | 92 | 89 | 91 | 79 | 92 | 100 | 92 | 75
39 | COc1ccc(COc2ccc(Cc3cnc(N)nc3N)cc2OC)cc1 [GW632580X] |  | 87 | 86 | 100 | 100 | 100 | 88 | 88 | 100 | 90
40 | CCc1ccc(Oc2nccc(-c3c(-c4ccc(F)cc4)ncn3C3CCNCC3)n2)cc1 [SB-242719] | 100 | 80 | 66 | 5.1 | 1.7 | 0.4 | 83 | 40 | 53 | 77
